Values joined by “and” are separate entries in the source; they are usually repeats but may differ in a detail not shown here. Equal values may be shown once. The whole screen tested about 16,000 compounds, of which about 4,000 (25%) were called active. Roughly 26% stayed inconclusive and do not appear here. Only a sample is shown. Unmarked numbers belong to inactive results. Calls follow the shape of the dose curve; as a rule, active = well fitted curve in the direction sought with a large enough effect; inconclusive = small, poorly fitted or top-dose-only effect, or effect the other way; inactive = no such curve, though single readings can be large or run the other way.
% is scaled to controls: 0 for no effect and ±100 for the full control effect.

The target in the assay is Cytochrome P450 2C9 (Homo sapiens) (UniProt P11712). As to the kind of experiment: Cytochrome panel assay with activity outcomes. The settings on record: recombinant CYP, pro-luciferin dealkylation, luminescence, p450-cyp2c9; series mostly up to 57.1 µM; activity, negative = inhibition: at the top concentration.
Chain of Cytochrome P450 2C9 (Homo sapiens) (P11712 whole entry, looked up): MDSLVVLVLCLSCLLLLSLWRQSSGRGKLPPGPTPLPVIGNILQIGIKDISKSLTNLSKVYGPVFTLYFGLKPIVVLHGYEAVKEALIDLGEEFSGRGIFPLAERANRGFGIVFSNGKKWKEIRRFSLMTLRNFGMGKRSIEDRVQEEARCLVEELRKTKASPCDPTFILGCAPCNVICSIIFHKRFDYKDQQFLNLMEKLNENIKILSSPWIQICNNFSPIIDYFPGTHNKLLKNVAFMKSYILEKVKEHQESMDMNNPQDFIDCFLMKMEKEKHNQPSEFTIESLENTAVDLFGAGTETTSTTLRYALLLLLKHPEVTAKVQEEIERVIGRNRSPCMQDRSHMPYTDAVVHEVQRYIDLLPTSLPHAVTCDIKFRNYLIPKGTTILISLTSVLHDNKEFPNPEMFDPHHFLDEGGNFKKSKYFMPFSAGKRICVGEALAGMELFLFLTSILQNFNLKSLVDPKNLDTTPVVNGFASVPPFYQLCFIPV
As a reminder, the AC50 is the concentration at which the activity in the assay is half-maximal. Regarding `COc1cc(O)oc1C=Nc1ccc(Cl)cc1`, the concentration at half-maximal activity (AC50) was 22.4 µM (active). As for `O=C(NCCN1CCOCC1)c1ccc2ccccc2c1`, the “activity, negative = inhibition” value is 0.564%. With `COC(=O)c1[nH]c(C)c(/C(O)=C2\C(=O)C(=O)N(CCN(C)C)C2c2cccs2)c1C` (stereo unspecified), the “activity, negative = inhibition” value was 20%. For the molecule `CCCCOc1ccc(OC(=O)c2cccnc2)cc1`, the AC50 was 14.1 µM (active). On the same count and under the same terms, in the case of `O=S(=O)(O)c1cc(O)c2c(N=Cc3ccccc3O)cc(S(=O)(=O)O)cc2c1` it was 3.16 µM (active); in that of `COc1ccc(-c2cc(C(F)(F)F)nc(SCc3cccc(C(=O)O)c3)n2)cc1`, 7.94 µM (active).

Turning to `O=C1CC(c2ccc3c(c2)OCO3)Sc2nc3ccccc3n21` (stereo unspecified), the AC50 was 3.16 µM (active). With `O=C(c1ccccc1)c1ccc2nc(-c3ccc(NC(=O)c4ccccc4F)cc3)[nH]c2c1`, the concentration at half-maximal activity (AC50) was 4.47 µM (active).

With `O=C(O)[C@@H]1[C@@H](C(=O)NCc2ccccn2)[C@@H]2C=C[C@@H]1O2`, the “activity, negative = inhibition” value is 1.33% [at 11.4 µM]. Regarding `Fc1ccc(-c2[nH]ncc2-c2nnnn2-c2ccccc2)c(F)c1`, the AC50 was 7.94 µM (active). With `CCCc1cc(=O)[nH]c(SCc2cc(Cl)ccc2OC(F)F)n1`, the AC50 was 2.82 µM (active). For `N[C@@H](Cc1c[nH]c2ccccc12)C(=O)O`, the “activity, negative = inhibition” value was 9.92%. On the same count and under the same terms, to `CCOC(=O)[C@]1(CC(=O)O)CCCC1=O` belongs -6.54% [at 11.4 µM]; to `COC(=O)[C@@H]1CC[C@H](C)[C@@H](c2ccc(C)cc2)N1C(=O)c1ccc(/C=N\OC[C@@H]2O[C@H](c3ccccc3)C=C[C@@H]2Oc2ccc(OC)cc2)cc1`, -16.2% [at 11.4 µM].

`COc1ccccc1CC(=O)Nc1cc2oc3ccccc3c2cc1OC`: the AC50 was 3.98 µM (active). On to `COCCn1c(=O)c(-c2cccs2)nc2cnc(N3CCN(C)CC3)nc21`, for which the “activity, negative = inhibition” value was -17.1%. On to `COc1cc(-c2nnc(SCC(=O)Nc3ccc4c(c3)OCCO4)o2)cc(OC)c1OC`, for which the concentration at half-maximal activity (AC50) was 1.41 µM (active).

Turning to `O=C(c1nn(Cc2ccccc2)c(=O)c2ccccc12)N1CCN(C/C=C/c2ccccc2)CC1`, the half-maximal activity concentration (AC50) is 3.98 µM (active). In the case of `Cc1cnnn1-c1ccc(C(=O)CCl)cc1`, the “activity, negative = inhibition” value is -4.42%. Turning to `NC(N)=N[C@@H]1C(O)[C@H](N=C(N)N)[C@@H](O)C(O)[C@H]1O` (stereo partly specified), the activity, negative = inhibition is 13.6% [at 11.4 µM].

With `CC(CP(=O)(O)O)NC(=O)Cc1ccccc1` (stereo unspecified), the “activity, negative = inhibition” value is -17.6%.

For `CCOC(=O)CN1C(=O)Nc2ccc(Br)cc2C1c1ccccc1` (stereo unspecified), the AC50 is 6.31 µM (active).

For `C[C@@H](CSC(=N)N)C(N)=O`, the activity, negative = inhibition is -9.17% [at 11.4 µM]. As for `O=C(Nc1ccccc1)N1CCCC2(CCN(C(=O)c3cnccn3)CC2)C1`, the “activity, negative = inhibition” value was -14.6%. The same measure, in the same setting: in the case of `CCCNC(=O)OC[C@H]1O[C@@H](CCO/N=C2/[C@H]3O[C@@H]3[C@@H](O)[C@H]3[C@H]2CCn2c(=O)n(-c4ccccc4)c(=O)n23)C=C[C@@H]1Oc1ccc(OC)cc1` it was -24.3% [at 11.4 µM].

In the case of `CN1CCC2(CC1)CCN(C(=O)c1ccncc1)CC2`, the “activity, negative = inhibition” value is 8.25%. For `Clc1ccccc1-c1nc(-n2ccnc2)c2ccccc2n1`, the activity, negative = inhibition is -16.4% [at 2.29 µM]. As to `CN(c1ccc(C(=O)NCC2CCCO2)cc1)S(=O)(=O)c1ccccc1` (stereo unspecified), the AC50 is 25.1 µM (active). Turning to `CN(CCCNC(=O)C1CCC(=O)N1Cc1ccccc1Cl)c1ccccc1` (stereo unspecified), the “activity, negative = inhibition” value is -22.6%.

In the case of `CCCC(=O)Nc1ccc2nc(SCC(=O)Nc3ccc(N4CCOCC4)c(Cl)c3)sc2c1`, the AC50 is 2.24 µM (active).

With `O=C(CN1CCN(S(=O)(=O)c2ccccc2)CC1)NC(=O)NCc1ccccc1`, the “activity, negative = inhibition” value was -15.7%. On to `CCN1C(=O)[C@H]2[C@H]3[C@H](O)[C@H](O)C/C(=N/O[C@@H](C)c4cn([C@H](CO)Cc5ccccc5)nn4)[C@@H]3CC[C@@H]2C1=O`, for which the activity, negative = inhibition was -13.4% [at 11.4 µM] and 2.69% [at 11.4 µM]. Same read-out and setting: in the case of `c1ccc2c(c1)c1ccccc1n2Cn1c2ccccc2c2ccccc21` it was -11.7% [at 11.4 µM]. With `CNC(=S)NNC(=O)c1sccc1OCc1ccc(C)cc1`, the “activity, negative = inhibition” value was -25.3%. Regarding `CCC(C)Nc1nc(OCC(F)(F)F)nc(OCC(F)(F)F)n1` (stereo unspecified), the “activity, negative = inhibition” value is -21.4%.

As for `CCOC(=O)N/N=C1/C[C@@H](O)[C@@H](O)[C@@H]2[C@@H]3C(=O)N(C4CCCCC4)C(=O)[C@H]3CC[C@@H]12`, the activity, negative = inhibition was -16.3% [at 11.4 µM]. Consider `C[C@@H]1O[C@H]2C3=C(C(=O)[C@H]4O[C@@H]4[C@H]3O)[C@@H]1[C@@H]1[C@@H](C)OC=C3[C@H](O)[C@H]4O[C@@H]4/C(=N\OCc4ccccc4)[C@]312`, for which the activity, negative = inhibition was -27.9% [at 11.4 µM]. Take `Cn1cccc1C(=O)N1CCC2(CCCN(Cc3ccncc3)C2)CC1`: the AC50 is 1.58 µM (active). `CCOC(=O)c1c(NC(=O)Nc2ccccc2)sc(C)c1C`: the half-maximal activity concentration (AC50) was 3.55 µM (active). As to `CCOC(=O)c1c(N2C(=O)Nc3cc(Cl)c(Cl)cc3N2O)sc2c1CCCCC2`, the concentration at half-maximal activity (AC50) is 3.55 µM (active).

Regarding `O=C1[C@H]2[C@H]3[C@H](O)[C@H](O)C/C(=N/OCc4ccccc4)[C@@H]3CC[C@@H]2C(=O)N1Cc1ccc2c(c1)OCO2`, the “activity, negative = inhibition” value was -27.6% [at 11.4 µM]. Take `COc1ccc2c3c([nH]c2c1)[C@H]1C[C@@H]2[C@@H](C[C@@H](O)[C@H](OC)[C@H]2C(=O)O)CN1CC3`: the activity, negative = inhibition was 4.43% [at 11.4 µM]. Take `O=c1oc2c(Cl)cc(Cl)cc2cc1-c1nnc(Nc2ccccc2F)s1`: the “activity, negative = inhibition” value was 25%. Consider `CN(C)C(=O)c1ccc(-c2ccc3ncnc(Nc4ccccc4)c3c2)cc1`, for which the activity, negative = inhibition was 15.4% [at 2.29 µM].

Take `CCC1(C)CC(CCNS(=O)(=O)c2ccc(C)cc2)(c2ccc(C)cc2)CCO1` (stereo unspecified): the concentration at half-maximal activity (AC50) is 5.62 µM (active). Consider `CN(CCC(=O)O)S(=O)(=O)c1ccccc1`, for which the “activity, negative = inhibition” value was 22.4% [at 11.4 µM].

(Values after PubChem BioAssay AID1851 (National Center for Advancing Translational Sciences (NCATS), 2009).)
